IL1B secr inh: inflammasome signaling inhibition, IL-1 beta readout. actives 4.7% (n = 360,000). activity change, % at 57.5 µM. THP-1 LPS/ATP IL-1B secretion, AlphaLISA, 16 h; active compounds read low. AID 743279; in the data active = activity change below about -50%; inconclusive = mostly about -30% to -49%; also: % is scaled to controls: 0 for no effect and ±100 for the full control effect
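Secreted IL-1B measured by AlphaLISA bead assay after 16 h compound exposure of THP-1 cells; compounds (final up to 57.5 uM) added 1 h before LPS (250 ng/mL) and ATP (1.25 mM) stimulation; lower signal means less secretion.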
ATXN2 expr inh: inhibitors of ATXN2 expression. actives 0.72% (n = 360,000). AID 1745845. Potency, µM (doses to about 57 µM), inactives show top-dose activity change, negative = inhibition, actives largely listed as inhibitors. HEK-293 ATXN2-luciferase reporter, luminescence, 24 h; also: potency is read from the fitted curve at half-maximal effect; % is scaled to controls: 0 for no effect and ±100 for the full control effect; nearly all actives have a fitted effect of over 55% in size
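ATXN2-luciferase reporter cells (luciferase flanked by upstream and downstream ATXN2 gene portions) were treated 24 h at 37 °C with compounds at up to 57 uM. SteadyGlo luminescence gave expression; GF-AFC fluorescence gave viability.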
SW480 rerep: DNA re-replication induction in SW480 cells; SW480 DNA re-replication, Hoechst DNA content imaging, 48 h; Potency, µM (series often up to 46.1 µM), for inactives: at the highest dose re-replication activation, hits mostly activators; actives 1.8% (n = 340,000); also: potency is read from the fitted curve at half-maximal effect; % of control where 0% means no effect; nearly all actives have a fitted effect of over 55% in size
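250 cells/well; 23 nL cpd via pin tool; 48 hr, 37 C, 5% CO2; Hoechst 40 min; imager read of total nuclear intensity, ex 405/em 500-530 nm.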
S2 tox: cell viability loss in ATXN counter-screen; S2 cells (HEK-293 line with an ATXN2-luciferase reporter) viability, CellTiter-Fluor protease fluorescence, 24 h; Potency, µM (highest dose often 56.7 µM), actives largely listed as cytotoxic; actives 0.49% (n = 400,000); AID 651635; also: potency is read from the fitted curve at half-maximal effect; nearly all actives have a fitted effect of over 40% in size
MCF10A rerep: induces DNA re-replication in MCF 10a normal breast cells; MCF 10A DNA re-replication, Hoechst nuclear intensity, 48 h; Potency, µM (titrated, usually from 46.1 µM), for inactives: at the top dose activity, positive = re-replication, hits mostly activators; actives 2.9% (n = 350,000); also: potency is read from the fitted curve at half-maximal effect; % of control where 0% means no effect; nearly all actives have a fitted effect of over 50% in size
PINK1 modulator: PINK1 expression modulation; PINK1 immunofluorescence, high-content cytometry, 24 h; Potency, µM (highest dose often 76.6 µM), without a hit: at the top dose activation (PINK1 increase), actives largely listed as activators; actives 0.2% (n = 410,000); AID 624263; active = well fitted activation curve with a large enough effect; inconclusive = small, poorly fitted or top-dose-only effect; cell line not stated here; also: potency is read from the fitted curve at half-maximal effect; % of control where 0% means no effect; nearly all actives have a fitted effect of over 65% in size
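Compound titrations (5 concentrations, 24 h) on a stable cell line; DMSO and CCCP controls. Endpoint: fixed-cell PINK1 immunofluorescence with mitochondrial, cell and nuclear markers, scanned by microplate cytometer.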
Numbers without * were called inactive; [ ] = another dose, or the depositor's remark. Hits are enriched below; roughly 7.1% of the tested compounds scored in any of these assays. Unless noted, calls follow the shape of the dose curve; as a rule, active = well fitted curve in the direction sought with a large enough effect; inconclusive = small, poorly fitted or top-dose-only effect, or another doubt; inactive = no such curve, though single readings can be large; an effect the other way counts as inactive or inconclusive.

How did O=C1C=CC(=O)c2c(O)c(N3CCN(CCOCCO)CC3)c(Br)c(O)c21 do in these assays?
IL1B secr inh: -116.9*; ATXN2 expr inh: 7.94µM*; SW480 rerep: inconclusive; S2 tox: 10µM*; MCF10A rerep: 3.0%; PINK1 modulator: -0.8%

Results for CC(=O)Nc1ccc(C2=NN(c3ccccc3)C(c3cccs3)C2)cc1 (centres undefined) ?
IL1B secr inh: 14.4; ATXN2 expr inh: 21.2%; SW480 rerep: 11.6µM*; MCF10A rerep: inconclusive; PINK1 modulator: 14.0%

How did Cc1ccccc1Cn1c(CN2CCc3ccccc3C2)nc2c1c(=O)n(C)c(=O)n2C do in these assays?
IL1B secr inh: -58.6*; ATXN2 expr inh: -5.0%; SW480 rerep: 1.7%; S2 tox: inactive; MCF10A rerep: 14.7%; PINK1 modulator: 2.2%[38.3 µM]

How did CC(=O)c1ccc(NC(=O)Nc2ccc(Cl)cc2)cc1 do in these assays?
IL1B secr inh: -98.9*; ATXN2 expr inh: 62.4%; SW480 rerep: 23.9%; S2 tox: inactive; MCF10A rerep: 29.8%

How did CC1CN(C(=O)N2CCC(C(=O)NCc3ccco3)CC2)c2ccccc2O1 (centres undefined) do in these assays?
PINK1 modulator: -0.3%

Results for Cn1nnnc1SCC1=C(C(=O)O)N2C(=O)C(NC(=O)Cn3nc(C(F)F)cc3C3CC3)C2SC1 (centres undefined) ?
IL1B secr inh: 1.6; ATXN2 expr inh: -6.0%; SW480 rerep: 2.4%; MCF10A rerep: 0.581µM*; PINK1 modulator: 0.9%

Results for O=[N+]([O-])c1ccc(S(=O)(=O)CC(CN2CCOCC2)N2CCOCC2)cc1 (centres undefined) ?
IL1B secr inh: -73.6*; ATXN2 expr inh: 18.4%; SW480 rerep: 25.9%; S2 tox: inconclusive; MCF10A rerep: inconclusive; PINK1 modulator: -1.4%

What do the screens show for `COc1cc(OC)cc(C(=O)OCC(=O)NC2CCCCCCC2)c1`?
IL1B secr inh: 18.1; S2 tox: inactive; PINK1 modulator: 3.8%

Results for Cc1cc(C)nc(Nc2ccc(O)cc2)n1 ?
IL1B secr inh: 6.5; ATXN2 expr inh: 17.4%; SW480 rerep: -1.9%; S2 tox: inactive; MCF10A rerep: 4.6%; PINK1 modulator: 0.4%

Results for COCCOC(=O)c1c(C)oc2c1cc(NS(=O)(=O)c1ccc(Cl)c(C)c1)c1ccccc12 ?
ATXN2 expr inh: -28.2%; S2 tox: inconclusive; PINK1 modulator: 6.5%

Results for CCc1ccc(NC(=O)CSC2=C(C#N)C(c3ccco3)C3=C(CCCC3=O)N2)cc1 (centres undefined) ?
IL1B secr inh: -90.1*; ATXN2 expr inh: 17.5%; SW480 rerep: inconclusive; S2 tox: inactive; MCF10A rerep: 18.4µM*; PINK1 modulator: 0.4%

What do the screens show for `O=C(CSc1ncnc2c1nnn2Cc1ccccc1)NC1CCCCC1`?
IL1B secr inh: -94.8*; ATXN2 expr inh: -26.9%; SW480 rerep: inconclusive; S2 tox: inconclusive; MCF10A rerep: 23.1µM*; PINK1 modulator: 6.8%

How did Cc1ccc(S(=O)(=O)N2CCCc3cc(NC(=O)c4ccc(C(C)(C)C)cc4)ccc32)cc1 do in these assays?
ATXN2 expr inh: 13.6%; S2 tox: inactive; PINK1 modulator: -0.2%

What do the screens show for `O=C(c1ccco1)N1CCN(C(=O)c2ccc(-c3cccc(C(F)(F)F)c3)o2)CC1`?
IL1B secr inh: -70.3*; ATXN2 expr inh: 7.4%; SW480 rerep: -7.2%; S2 tox: inactive; MCF10A rerep: 19.9%; PINK1 modulator: 8.0%

What do the screens show for `O=C(Nc1cnn(C23CC4CC(CC(C4)C2)C3)c1)c1cnn2c(C(F)(F)F)cc(-c3ccco3)nc12`?
IL1B secr inh: -79.6*; ATXN2 expr inh: 22.4µM*; SW480 rerep: -15.0%; S2 tox: inconclusive; MCF10A rerep: -14.6%

Results for CC(=O)N1CCc2c(sc3c2c(=O)n(-c2ccccc2C)c(=O)n3CC(=O)Nc2ccccc2)C1 ?
ATXN2 expr inh: 9.3%; S2 tox: inactive; PINK1 modulator: 2.3%

What do the screens show for `CCCCn1c(CN2CCN(c3cccc(Cl)c3)CC2)nc2c1c(=O)[nH]c(=O)n2C`?
IL1B secr inh: 38.7; ATXN2 expr inh: inconclusive; SW480 rerep: 5.8µM*; S2 tox: inconclusive; MCF10A rerep: inconclusive; PINK1 modulator: 2.8%[38.3 µM]

What do the screens show for `Cc1c(C(=O)NCc2ccc(C(F)(F)F)cc2)sc(=O)n1Cc1cccc(F)c1`?
IL1B secr inh: 40.3; ATXN2 expr inh: inconclusive; S2 tox: inactive; PINK1 modulator: -0.1%

How did COc1ccccc1-c1ccnc(-n2ncc(C(=O)N3CCN(C4CCCC4)CC3)c2-c2ccco2)n1 do in these assays?
S2 tox: inactive; PINK1 modulator: -0.9%

How did CCOC(=O)CCCC(=O)N1CCN(/[N+]([O-])=N/Oc2ccc([N+](=O)[O-])cc2[N+](=O)[O-])CC1 do in these assays?
PINK1 modulator: 2.2%

Results for C=CCNc1nc(NCCOC)c2sc(-c3ccccc3)cc2n1 ?
IL1B secr inh: -112.9*; ATXN2 expr inh: inconclusive; S2 tox: inconclusive; PINK1 modulator: 5.2%

How did CCCn1nc(NC(=O)c2cccc(Cl)c2)c2cc3cccc(C)c3nc21 do in these assays?
ATXN2 expr inh: 10.3%; S2 tox: inactive; PINK1 modulator: -0.3%

How did O=C(N/N=C/c1sc(=O)n(Cc2ccc(Br)cc2)c1Cl)c1ccco1 do in these assays?
IL1B secr inh: -77.6*; ATXN2 expr inh: inconclusive; SW480 rerep: -30.5%; MCF10A rerep: 18.4µM*; PINK1 modulator: 17.7%

What do the screens show for `COc1ccc(S(=O)(=O)N2c3ccccc3OCC2C)cc1` (centres undefined)?
IL1B secr inh: 74.3; ATXN2 expr inh: inconclusive; SW480 rerep: 2.59µM*; S2 tox: inconclusive; MCF10A rerep: 1.3µM*; PINK1 modulator: 0.8%
